Measurements published in PubChem BioAssay (EPA / NIEHS).
The source holds several records for some structures; these can differ, active in one and inactive in another. The source made the active and inactive calls. How the source made its calls: active means hit-call score of the fitted dose curve at least 0.9, where 1 is the maximum; inconclusive means response in the unintended direction; inactive means score below 0.9.

target: Peroxisome proliferator-activated receptor gamma (Homo sapiens) (UniProt P37231); assay: OT_PPARg_PPARgSRC1_1440: Odyssey Thera (OT) 24-hour Protein-Complementation Assay for Peroxisome Proliferator-activated Receptor Gamma/ SRC-1 Co-activator (AID 2283388);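 further: nuclear to cytoplasmic ratio of reconstituted Venus YFP fluorescence in fixed imaged cells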
Sequence (P37231 whole entry, looked up, the tested form may be a part): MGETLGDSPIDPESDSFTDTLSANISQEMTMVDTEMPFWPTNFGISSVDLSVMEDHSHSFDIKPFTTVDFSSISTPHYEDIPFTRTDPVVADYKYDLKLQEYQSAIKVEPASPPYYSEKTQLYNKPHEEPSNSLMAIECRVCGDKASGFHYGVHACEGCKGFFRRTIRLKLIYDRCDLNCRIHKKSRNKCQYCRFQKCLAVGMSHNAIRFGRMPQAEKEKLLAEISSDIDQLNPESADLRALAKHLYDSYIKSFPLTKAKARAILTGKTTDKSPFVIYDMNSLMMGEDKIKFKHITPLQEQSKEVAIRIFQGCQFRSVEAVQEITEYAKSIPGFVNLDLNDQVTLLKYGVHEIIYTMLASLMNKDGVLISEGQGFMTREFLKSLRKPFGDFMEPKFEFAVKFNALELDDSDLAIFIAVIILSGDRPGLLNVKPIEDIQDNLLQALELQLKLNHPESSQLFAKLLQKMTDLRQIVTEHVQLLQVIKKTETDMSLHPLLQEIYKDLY
Description: OT_PPARg_PPARgSRC1_1440 is a cell-based assay that uses HEK293T, a human kidney cell line, with measurements taken at 24 hours after chemical dosing in a 384-well plate.OT_PPARg_PPARgSRC1_1440 is one of one assay component(s) measured or calculated from the OT_PPARg_PPARgSRC1_1440 assay. It is designed to make measurements of protein fragment complementation, a form of binding reporter, as detected with fluorescence intensity signals by Protein-fragment Complementation technology.Data from the assay component OT_PPARg_PPARgSRC1_1440 was analyzed into 1 assay endpoint. This assay endpoint, OT_PPARg_PPARgSRC1_1440, was analyzed in the positive analysis fitting direction relative to DMSO as the negative control and baseline of activity. Using a type of binding reporter, measures of receptor for gain-of-signal activity can be used to understand the binding at the pathway-level as they relate to the gene PPARG. Furthermore, this assay endpoint can be referred to as a primary readout, because the performed assay has only produced 1 assay endpoint. To generalize the intended target to other relatable targets, this assay endpoint is annotated to the nuclear receptor intended target family, where the subfamily is non-steroidal.
The OT PPARg/SRC-1 assay assessed receptor-chemical interactions using a rapidly maturing, intensely fluorescent mutant of YFP known as Venus, rationally dissected into two separate fragments. The fragments were obtained as follows: first, fragments coding for YFP1 and YFP2 (corresponding to amino acid residues 1-158 and 159-239 of the full length YFP, respectively) were generated by oligonucleotide synthesis (Blue Heron Biotechnology), and then PCR mutagenesis was used to generate the mutant fragments IFP1 and IFP2. Fusion constructs were transfected into HEK293T cells with a (Gly4Ser)2 linker between the PPARg/SRC-1 and YFP fragment genes to facilitate complementation when interacting proteins bring fragments into close proximity. The construct is transiently transfected in HEK293T cells 48 hours prior to treatment with test compounds. Cells are seeded into optical quality 384-well poly-D-lysine coated plates in MEM alpha medium (Invitrogen) supplemented with 10 percent FBS (Gemini Bio-Products) 1 percent penicillin and 1 percent streptomycin, and grown in 37C incubator equilibrated to 5 percent CO2. Cells are allowed to adhere for 24 hours prior to treatment with compounds of interest or controls for 24 hours. Cells are fixed in 4 percent formaldehyde and stained with Draq5 (BioStatus) to identify cells and subcellular compartment boundaries prior to signal detection. 8 Images per well were acquired on an Evotec Opera at 2 wavelengths (488 and 635nm), and the ratio of fluorescence in the nucleus relative to fluorescence in the cytoplasm (N/C Ratio) in the 488nm channel was calculated for a minimum of 350 cells per image.

Compound | AC50 | outcome
c1cc[c]([Hg][c]2ccccc2)cc1 | 50 µM (active) | –
CCN1CCC2(CC1)COc1cc3c(cc12)N(C(=O)c1ccc(-c2ccc(-c4nnc(C)o4)cc2C)cc1)CC3 | – | inactive
NNC(=S)NN | – | inactive
O=C(O)C(F)(F)C(F)(F)C(F)(F)C(F)(F)C(F)(F)C(F)(F)C(F)(F)C(F)(F)C(F)(F)C(F)(F)F | – | inactive
C[C@]12CCC(=O)C[C@@H]1CC[C@@H]1[C@@H]2CC[C@]2(C)[C@@H](O)CC[C@@H]12 | – | inactive
CC(=O)[O][Hg][c]1ccccc1 | – | inactive
C=C(C)C(=O)[O][Sn]([CH2]CCC)([CH2]CCC)[CH2]CCC | 0.0287 µM (active) | inactive
COC(=O)c1sccc1S(=O)(=O)NC(=O)Nc1nc(C)nc(OC)n1 | – | inactive
[O-][Cl+2]([O-])O | – | inactive
BrCCBr | – | inactive
COc1ccc(C=O)cc1 | – | inactive
Clc1nc(Cl)nc(Cl)n1 | – | inactive
CC(C)c1cccc(C(C)C)c1O | – | inactive
ClC1(Cl)C2(Cl)C3(Cl)C4(Cl)C(Cl)(Cl)C5(Cl)C3(Cl)C1(Cl)C5(Cl)C24Cl (stereo not given) | – | inactive
CC(C)C1CCC(Cc2ccc(Cl)cc2)C1(O)Cn1cncn1 (stereo not given) | – | inactive
COc1cc(OC)nc(NC(=O)NS(=O)(=O)c2ncccc2C(=O)N(C)C)n1 | – | inactive
C=CC(=O)OCCCCCC(C)C | – | inactive
Cc1ccc2ccccc2c1C | – | inactive
CC(C)(OO)c1ccccc1 | – | inactive
Clc1ccc(C2(Cn3cncn3)CC(Br)CO2)c(Cl)c1 (stereo not given) | – | inactive

Compound | AC50 | outcome
O=c1[nH]c(=O)[nH]c(=O)[nH]1 | – | inactive
Cc1ccccc1C(=O)Nc1cccc(OC(C)C)c1 | – | inactive
C=CC#N | – | inactive
OCC(O)CCl (stereo not given) | – | inactive
Fc1ccc(C2(Cn3cncn3)OC2c2ccccc2Cl)cc1 (stereo not given) | – | inactive
O=[N+]([O-])c1ccc(O)c([N+](=O)[O-])c1 | – | inactive
C1CCC(NC2CCCCC2)CC1 | – | inactive
CN(C)N=O | – | inactive
O=C1C(Cl)=C(Cl)C(=O)c2ccccc21 | 11.8 µM (active) | –
CCOC(=O)Nc1cccc(OC(=O)Nc2ccccc2)c1 | – | inactive
CCC(=O)C(CC(C)N(C)C)(c1ccccc1)c1ccccc1 (stereo not given) | – | inactive
CCCCCCCCc1ccc(O)cc1 | – | inactive
O=C(O)C(F)(F)C(F)(F)C(F)(F)C(F)(F)C(F)(F)C(F)(F)F | – | inactive
CNC(=O)O/N=C/C(C)(C)S(C)=O (stereo not given) | – | inactive
CCCCOCCOC(C)=O | – | inactive
CC(C)(c1ccc(OCC2CO2)cc1)c1ccc(OCC2CO2)cc1 (stereo not given) | – | inactive
CC(C)(c1ccccc1)c1ccc(O)c(C(C)(C)c2ccccc2)c1 | – | inactive
ClC(Cl)=C(Cl)C(Cl)=C(Cl)Cl | – | inactive
CCC[CH2][Sn]([CH2]CCC)([CH2]CCC)[O]C(=O)c1ccccc1 | 0.0331 µM (active) | –
